The subject of experiment [1] is Plasmodium falciparum Sir2 (PF13_0152, Sir2A). The experiment can be described thus: Plasmodium falciparum Sir2A binding compounds – biochemical, small-molecule microarray, 635 nm fluorescence, primary screen (AID 1098).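 Further: score merges spot fluorescence intensity with its signal-to-noise ratio.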 The following applies: fluorescence 635 nm, higher = more signal.
The nature of experiment [2]: probe aDKK1 binding to arrayed compounds – biochemical, biotinylated probe, 635/667 nm fluorescence, primary screen (AID 1099).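 Further: score merges 667nm spot fluorescence with signal to noise across triplicate slides; reference of the scale not given here.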 As to conditions: small-molecule microarray, higher = more signal.
The nature of experiment [3]: probe aCHRDL2 binding to arrayed compounds – biochemical, biotinylated probe, 635/667 nm fluorescence, primary screen (AID 1100). The following applies: small-molecule microarray, higher = more signal.
Experiment [4] is described as follows: change in splice reporter luminescence, either direction, cell-based, HEK293, spliceosome inhibition project, primary screen (AID 1101).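 Further: HEK293 cells carrying a splicing-competent luciferase reporter gene; test concentration not given here.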 As to conditions: HEK293 splicing luciferase reporter, 24 h, higher = more signal, called active from +8 up or from −8 down. In general terms: Reporter assays use an easily measured gene product as a stand-in for the process of interest.

The target of experiment [5] is Fibroblast growth factor 10 (Homo sapiens) (UniProt O15520). The experiment can be described thus: compounds binding fibroblast growth factor 10 – biochemical, small-molecule microarray, 635 nm fluorescence, primary screen (AID 1102). As to conditions: FGF10 binding, fluorescence 635 nm, higher = more signal.
Sequence of Fibroblast growth factor 10 (Homo sapiens) (O15520 whole entry, looked up): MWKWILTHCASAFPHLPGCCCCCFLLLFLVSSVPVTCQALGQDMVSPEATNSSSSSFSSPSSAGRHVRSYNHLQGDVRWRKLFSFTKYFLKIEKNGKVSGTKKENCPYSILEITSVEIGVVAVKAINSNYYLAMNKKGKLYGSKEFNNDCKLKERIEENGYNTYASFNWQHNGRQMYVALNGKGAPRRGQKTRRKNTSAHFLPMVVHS
For experiment [6], the system named is glycogen synthase kinase-3 (GSK3A per assay name; protocol says GSK3B). The experiment is described as follows: compounds binding glycogen synthase kinase-3 – biochemical, small-molecule microarray, 635 nm fluorescence, GSK3A, primary screen (AID 1103). Further: the record names both GSK3A and GSK3B. The following applies: fluorescence 635 nm, higher = more signal.
Experiment [7] deals with Epidermal growth factor receptor (Homo sapiens) (UniProt P00533). The experiment is described as follows: compounds binding epidermal growth factor receptor – biochemical, small-molecule microarray, 635 nm fluorescence, primary screen (AID 1104).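 Further: score merges 667 nm emission intensity with spot signal to noise over triplicate slides.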 As to conditions: EGFR binding, higher = more signal.
Sequence of Epidermal growth factor receptor (Homo sapiens) (P00533 whole entry, looked up): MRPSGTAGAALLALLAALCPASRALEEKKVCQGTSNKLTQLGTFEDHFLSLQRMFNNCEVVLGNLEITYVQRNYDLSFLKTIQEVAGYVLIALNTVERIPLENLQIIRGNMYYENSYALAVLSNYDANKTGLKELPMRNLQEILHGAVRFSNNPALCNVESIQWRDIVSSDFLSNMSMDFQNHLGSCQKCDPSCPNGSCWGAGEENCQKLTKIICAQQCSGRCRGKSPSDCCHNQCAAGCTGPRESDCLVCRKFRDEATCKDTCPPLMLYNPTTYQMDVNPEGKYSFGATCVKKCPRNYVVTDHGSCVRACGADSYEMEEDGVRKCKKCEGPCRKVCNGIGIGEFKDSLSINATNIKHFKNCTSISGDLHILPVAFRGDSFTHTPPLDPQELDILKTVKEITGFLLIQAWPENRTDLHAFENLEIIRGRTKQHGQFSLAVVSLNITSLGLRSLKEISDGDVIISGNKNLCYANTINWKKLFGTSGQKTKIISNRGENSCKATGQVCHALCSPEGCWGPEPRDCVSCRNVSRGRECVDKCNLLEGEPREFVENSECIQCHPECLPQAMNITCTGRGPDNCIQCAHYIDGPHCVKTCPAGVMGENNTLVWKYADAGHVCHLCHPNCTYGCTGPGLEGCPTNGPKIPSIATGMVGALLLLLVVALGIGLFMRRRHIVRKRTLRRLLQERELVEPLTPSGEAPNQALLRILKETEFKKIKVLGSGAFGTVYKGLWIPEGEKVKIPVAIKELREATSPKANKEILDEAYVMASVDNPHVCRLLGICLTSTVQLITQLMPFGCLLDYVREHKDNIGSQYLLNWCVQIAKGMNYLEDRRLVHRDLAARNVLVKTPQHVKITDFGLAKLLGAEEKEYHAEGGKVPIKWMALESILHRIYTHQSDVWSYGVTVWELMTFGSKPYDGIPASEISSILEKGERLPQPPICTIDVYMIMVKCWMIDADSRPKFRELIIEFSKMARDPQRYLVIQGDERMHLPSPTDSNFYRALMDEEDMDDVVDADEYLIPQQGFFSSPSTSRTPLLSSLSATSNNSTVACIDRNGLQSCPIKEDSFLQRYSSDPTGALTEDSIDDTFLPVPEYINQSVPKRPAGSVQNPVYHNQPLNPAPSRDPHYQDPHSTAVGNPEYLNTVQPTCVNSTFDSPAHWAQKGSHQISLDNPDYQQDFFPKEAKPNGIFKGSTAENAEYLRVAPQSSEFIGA
The target of experiment [8] is Follistatin-related protein 3 (Homo sapiens) (UniProt O95633). The experiment can be described thus: compounds binding follistatin-related protein 3 – biochemical, small-molecule microarray, 635 nm fluorescence, primary screen (AID 1105).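 Further: score merges emission near 667 nm and signal to noise per printed spot across three slides.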 The following applies: FSTL3 binding, higher = more signal.
Sequence of Follistatin-related protein 3 (Homo sapiens) (O95633 whole entry, looked up): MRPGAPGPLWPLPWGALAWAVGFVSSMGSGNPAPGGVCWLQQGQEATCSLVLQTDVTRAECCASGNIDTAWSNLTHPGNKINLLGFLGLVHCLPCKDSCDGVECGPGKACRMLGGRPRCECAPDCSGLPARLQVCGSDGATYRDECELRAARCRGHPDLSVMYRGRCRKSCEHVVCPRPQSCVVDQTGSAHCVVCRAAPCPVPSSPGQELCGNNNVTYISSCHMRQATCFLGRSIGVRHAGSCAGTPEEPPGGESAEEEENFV
In experiment [9] the target is Dickkopf-related protein 1 (Homo sapiens) (UniProt O94907). The experiment is described as follows: small molecules binding DKK1 protein – biochemical, small-molecule microarray, 635 nm fluorescence scan, primary screen (AID 1106).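 Further: score merges emission near 667 nm with signal to noise over three replicate slides.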 The following applies: higher = more signal.
Sequence of Dickkopf-related protein 1 (Homo sapiens) (O94907 whole entry, looked up): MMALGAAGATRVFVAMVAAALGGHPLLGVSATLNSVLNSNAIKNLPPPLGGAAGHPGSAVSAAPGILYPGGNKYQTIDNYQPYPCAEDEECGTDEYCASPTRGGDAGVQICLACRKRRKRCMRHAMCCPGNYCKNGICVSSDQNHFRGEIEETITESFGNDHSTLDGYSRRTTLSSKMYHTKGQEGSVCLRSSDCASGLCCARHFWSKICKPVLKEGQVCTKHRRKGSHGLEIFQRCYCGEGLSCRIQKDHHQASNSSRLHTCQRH
Experiment [10] relates to Inhibin beta A chain (activin A). The experiment is described as follows: small molecules binding activin A – biochemical, small-molecule microarray, 635 nm fluorescence scan, primary screen (AID 1107).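 Further: mouse activin A protein probed at 4.33 µg/mL on printed slides; score merges bound-protein fluorescence near 667 nm with spot signal-to-noise.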 As to conditions: INHBA, higher = more signal.

The source made the active and inactive calls.

In the case of `C[C@]1(C(=O)NCCN2CCOCC2)c2ccccc2C(=O)N(Cc2ccc(OC(F)(F)F)cc2)[C@H]1c1ccc(CO)cc1`, the composite z-score is 0.654 in experiment [1]; -0.103 in [2]; 0.604 in experiment [3]; -0.564 in [5]; -0.254 in experiment [6]; -1.39 in experiment [7]. For the same compound, the composite z-score was -0.381 in experiment [8], -1.33 in experiment [9] and -0.017 in [10]. Further, the z-score in experiment [4] is 0.396 (inactive).
`CC(C)N1C(=O)[C@@]2(c3ccc([N+](=O)[O-])cc3)CC(=O)N(C3CCCCC3)[C@@H]2c2ccc(CO)cc21`: the composite z-score in experiment [1] is 0.29; in experiment [2], -0.227; in [3], -0.173; in experiment [5] it was 0.269; in experiment [6] it was 0.172; in experiment [7] it was -0.137. Moreover, the composite z-score is 0.656 in experiment [8], 0.501 in experiment [9] and 0.859 in experiment [10]. Further, the z-score in [4] was 0.403 (inactive).
For the compound `COc1ccccc1CN1C(=O)c2ccccc2[C@](Cc2ccccc2I)(C(=O)NC(C)C)[C@@H]1c1ccc(CO)cc1`, the composite z-score in experiment [1] was 0.672; in experiment [2], -0.132; in [3], -0.0563; in [5], 1.32; in [6] it was 1.3; in experiment [7], 0.457. In addition, the figures for the composite z-score in [8], in experiment [9] and in experiment [10] were 1.28, 0.312 and -0.0084, respectively. For the same compound, the z-score in experiment [4] is -0.691 (inactive).
For the compound `COCCCNC(=O)[C@@]1(Sc2ccc(C)cc2)CC(=O)N(Cc2cc(C(F)(F)F)cc(C(F)(F)F)c2)[C@@H]1c1ccc(CO)cc1`, the composite z-score in experiment [1] was 1.08; in [2], -0.0248; in [3], -0.0087; in [5], 0.327; in [6], -0.257; in experiment [7], -0.107. The composite z-score in experiment [8] was 1.01; in experiment [9], 0.585; in experiment [10] it was 0.612. The z-score in experiment [4] is 0.261 (inactive).
For the compound `CC1CC/C=C\[C@H]2OC34C=CCN(C(C)C)C(=O)[C@H]3N(CCCCCO)C(=O)[C@@H]4C2C(=O)O1` (stereo not given in full), the composite z-score was 0.382 in [1]; -0.0733 in [2]; 0.655 in experiment [3]; -0.82 in experiment [5]; -0.609 in [6]; -1.4 in experiment [7]. Moreover, the composite z-score was -1.05 in experiment [8], -1.73 in [9] and -0.15 in experiment [10]. The z-score in experiment [4] is -0.356 (inactive).
As for `COc1cc2c(cc1OC)CN(C(=O)[C@@H]1[C@H]3C(=O)O[C@H](c4ccccc4)[C@H](c4ccccc4)N3[C@H](c3ccccc3OCCO)[C@@]13C(=O)Nc1ccc(C#CC4(O)CCCCCC4)cc13)CC2`, the composite z-score in experiment [1] was determined as 1.1; in experiment [2] it was 0.159; in experiment [3] it was 0.0184; in [5] it was 0.366; in [6], 1.13; in experiment [7], 0.368. For the same compound, the composite z-score amounted to 0.511 in experiment [8], 0.383 in [9] and 0.275 in experiment [10]. In addition, in experiment [4], the z-score is 0.582 (inactive).
`COCCOC(=O)N1C(=O)[C@@]2(c3cc(C#Cc4ccc(OC)cc4)ccc31)[C@H](C(=O)N1CCCCCCC1)[C@H]1C(=O)O[C@H](c3ccccc3)[C@H](c3ccccc3)N1[C@@H]2c1ccc(O)cc1`: the composite z-score in experiment [1] came out at 0.773; in [2] it was 1.12; in experiment [3], 0.522; in experiment [5], 0.546; in [6] it was 1.15; in experiment [7], 0.519. The composite z-score in experiment [8] is 1.31; in experiment [9], 0.567; in experiment [10], 1.35. The z-score in experiment [4] is -0.527 (inactive).
For `CCOC(=O)C1=C[C@@H](c2ccccc2)N(S(=O)(=O)c2ccc(C)cc2)[C@H]1c1cccc(Cl)c1`, the composite z-score in [1] worked out at 0.937; in experiment [2] it was 1.09; in experiment [3] it was 1.17; in [5], 0.839; in [6], 1.27; in [7], 0.448. Besides, the values for the composite z-score in [8], in experiment [9] and in experiment [10] were 1.17, -0.0943 and -0.249, respectively. Besides, the z-score in experiment [4] was -0.355 (inactive).
As for `C=C(CCCC)/C(=C/C[C@@H](OC(=O)c1ccncc1)c1cccc(OCCO)c1)c1cnc2ccccc2c1`, the composite z-score in [1] amounted to 0.148; in [2], 0.11; in experiment [3], 0.563; in experiment [5], 1.52; in [6] it was 0.667; in experiment [7], 1.27. The results for the composite z-score in [8], in [9] and in [10] were 1.56, 0.895 and 1.67, respectively. For the same compound, in experiment [4], the z-score was -0.562 (inactive).
Consider `COCCOC(=O)N1C(=O)[C@@]2(c3ccccc31)[C@H](c1ccc(OCCO)cc1)N1[C@H](c3ccccc3)[C@H](c3ccccc3)OC(=O)[C@H]1[C@@H]2C(=O)Nc1nc2ccccc2s1`, for which the composite z-score in [1] is 1.45; in experiment [2] it was -0.223; in experiment [3] it was 0.414; in experiment [5] it was 0.967; in experiment [6], 0.986; in experiment [7], 0.545. Further, the composite z-score in experiment [8] is 0.852; in [9], 0.293; in [10] it was 0.34. Besides, the z-score in experiment [4] was 0.579 (inactive).
As for `C=CC[C@H](OC(=O)Nc1ccc(OC)cc1)c1ccc(O)c2ccccc12`, the composite z-score in [1] was found to be 1.24; in experiment [2], 0.121; in experiment [3] it was 0.0255; in experiment [5], 0.82; in experiment [6] it was 1.29; in experiment [7], 0.547. Further, the composite z-score is 1.26 in [8], 0.92 in experiment [9] and 1.05 in experiment [10]. In addition, the z-score in [4] is 3.32 (inactive).
Consider `CC(C)CN1C(=O)[C@@]2(c3ccc([N+](=O)[O-])cc3)CC(=O)N(CC34CC5CC(CC(C5)C3)C4)[C@@H]2c2ccc(CO)cc21`, for which the composite z-score in experiment [1] was 0.984; in experiment [2], 0.185; in experiment [3], 0.807; in experiment [5] it was -1.02; in [6], -0.853; in [7] it was -1.72. For the same compound, the composite z-score in experiment [8] is -1.09; in experiment [9], -1.48; in experiment [10], 0.2. Also, in [4], the z-score is -0.668 (inactive).
As for `COc1cc(CO)cc(I)c1O[C@H]1C=C(C(=O)NCCO)C[C@@H](N(Cc2ccc(F)cc2)C(=O)C2CCCO2)[C@@H]1O` (stereo not given in full), the composite z-score was 0.0885 in experiment [1]; -0.139 in experiment [2]; -0.697 in experiment [3]; 0.182 in [5]; 0.1 in experiment [6]; 0.346 in [7]. Moreover, the composite z-score was found to be 0.203 in [8], 0.208 in experiment [9] and 0.676 in experiment [10]. In addition, the z-score in experiment [4] was -0.0727 (inactive).
For the compound `CCOC(=O)C[C@H]1[C@H](OC(=O)c2ccc(C(=O)c3ccccc3)cc2)[C@@H](NC(=O)c2ccc3ccccc3c2)c2cc(OCCCO)ccc2N1C(=O)c1ccccc1`, the composite z-score in experiment [1] was found to be 0.422; in experiment [2] it was 0.489; in experiment [3], 0.17; in experiment [5], 0.734; in experiment [6], 0.993; in experiment [7], 0.0993. Also, the composite z-score turned out to be 0.786 in experiment [8], 0.105 in experiment [9] and 0.007 in experiment [10]. In addition, the z-score in experiment [4] is -0.072 (inactive).
With `C=C(C(=O)CC[C@H](OC(=O)c1cccnc1)c1ccc(CO)o1)C(C)C`, the composite z-score was 1.08 in experiment [1]; 0.0114 in experiment [2]; -0.239 in experiment [3]; 0.866 in experiment [5]; 0.836 in experiment [6]; 0.0193 in experiment [7]. For the same compound, the composite z-score in experiment [8] turned out to be 0.406; in [9] it was 0.603; in experiment [10] it was 0.935. Further, the z-score in [4] was 0.586 (inactive).
Turning to `C=CCNC(=O)[C@@H]1[C@H]2C(=O)O[C@H](c3ccccc3)[C@H](c3ccccc3)N2[C@H](c2ccccc2OCCO)[C@@]12C(=O)N(C(=O)OCCOC)c1ccc(C#CC3=CCCCC3)cc12`, the composite z-score in [1] was determined as 1.26; in experiment [2], 0.057; in experiment [3], 0.144; in experiment [5], 1.15; in experiment [6] it was 1.16; in [7], 0.469. The results for the composite z-score in [8], in experiment [9] and in [10] were 0.831, 0.373 and -0.0496, respectively. Also, the z-score in [4] is -1.1 (inactive).
